Source: PubChem BioAssay
Compounds with a hit are over-represented: about 4.8% of the library has one in this group of screens.
USP2a block: qHTS Assay for Inhibitors of Ubiquitin-specific Protease USP2a Using CHOP2 as the Reporter; USP2 core, Ub-CHOP2 coupled fluorogenic reporter, 485/531; Potency, µM (titrated, usually from 38.3 µM), inactives show top-dose activity change, negative = inhibition, most hits filed as inhibitors; actives 0.01% (n = 330,000);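 further: potency means the concentration at half of the fitted maximal effect; plate controls were DMSO wells for no effect and full inhibition by NEM control for full effect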
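Cell-free coupled assay: 10nM USP2 core preincubated 30min RT with compound in Tris-HCl pH 8.0/CaCl2/CHAPS buffer, then 25nM Ub-CHOP2 and 25nM reporter substrate; fluorescence (Ex 485/Em 531) read after 60min RT, normalized to NEM inhibition, concentration-response curves fitted.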
ATXN2 expr inh: Primary qHTS for Inhibitors of ATXN expression | HEK-293 ATXN2-luciferase reporter, luminescence, 24 h | Potency, µM (titrated, usually from 57 µM), inactives show at the highest dose activity change, negative = inhibition, most hits filed as inhibitors | actives 0.72% (n = 360,000) | AID 1745845, 2022; further: potency means the concentration at half of the fitted maximal effect; on the % scale 0 is the no-effect control and ±100 the full control effect; nearly all actives have a fitted effect of over 55% in size
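qHTS (up to 57 uM final) was run with 24 h compound exposure of reporter cells at 37 °C. Each well was multiplexed: SteadyGlo luminescence measured ATXN2-luciferase expression after a fluorogenic Gly-Phe-AFC viability readout (25 uM final).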
IL-1B inflam inh: qHTS for Inhibitors of Inflammasome Signaling: IL-1-beta AlphaLISA Primary Screen; THP-1 LPS/ATP IL-1B secretion, AlphaLISA, 16 h; hits give low values; activity change, % at 57.5 µM; actives 4.7% (n = 360,000); AID 743279, 2014; in the data active means activity change below about -50%; inconclusive means mostly about -30% to -49%; further: on the % scale 0 is the no-effect control and ±100 the full control effect
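THP-1 cells pretreated 1 hr with compounds (up to 57.5 uM final), then stimulated with LPS (250 ng/mL final) plus ATP (1.25 mM final); secreted IL-1B measured by AlphaLISA after 16 hr, decreased signal indicating inhibition.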
USP1-UAF1 inh: Inhibitors of USP1/UAF1: Primary Screen; Ubiquitin carboxyl-terminal hydrolase 1 (Homo sapiens), O94782; actives 0.23% (n = 390,000); recombinant USP1/UAF1, Ub-Rhodamine cleavage fluorescence; Potency, µM (doses to about 57.1 µM), without a hit: top-dose activity change, negative = inhibition, most hits filed as inhibitors; further: potency means the concentration at half of the fitted maximal effect; on the % scale 0 is the no-effect control and ±100 the full control effect; nearly all actives have a fitted effect of over 60% in size
Target sequence (O94782 whole entry, looked up): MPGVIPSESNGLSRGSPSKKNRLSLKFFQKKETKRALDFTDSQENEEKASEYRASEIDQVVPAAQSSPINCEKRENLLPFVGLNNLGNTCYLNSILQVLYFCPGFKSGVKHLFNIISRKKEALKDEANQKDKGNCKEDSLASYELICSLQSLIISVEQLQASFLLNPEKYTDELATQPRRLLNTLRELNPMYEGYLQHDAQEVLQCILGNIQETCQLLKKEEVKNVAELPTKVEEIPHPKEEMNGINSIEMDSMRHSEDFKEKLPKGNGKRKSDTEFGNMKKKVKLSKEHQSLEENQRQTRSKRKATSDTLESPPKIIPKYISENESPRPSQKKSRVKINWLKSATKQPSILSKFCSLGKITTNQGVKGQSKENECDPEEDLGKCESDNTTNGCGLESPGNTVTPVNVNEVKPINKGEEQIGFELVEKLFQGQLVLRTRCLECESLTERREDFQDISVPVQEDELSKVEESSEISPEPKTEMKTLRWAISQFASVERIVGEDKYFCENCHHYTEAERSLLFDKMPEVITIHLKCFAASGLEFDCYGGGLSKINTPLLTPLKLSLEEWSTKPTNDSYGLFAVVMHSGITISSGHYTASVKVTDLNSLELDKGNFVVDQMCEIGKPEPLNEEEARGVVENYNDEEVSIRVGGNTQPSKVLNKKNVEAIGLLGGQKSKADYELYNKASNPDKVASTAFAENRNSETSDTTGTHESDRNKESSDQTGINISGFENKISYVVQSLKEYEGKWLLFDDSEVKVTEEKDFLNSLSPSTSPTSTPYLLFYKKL
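In this screen, compounds sit with the deubiquitinase complex (1nM) for 15 min at room temperature before Ub-Rho is added at 150nM final. Fluorescence rise is then followed for 6 reads every 60 seconds.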
S2 tox: Viability Counterscreen for Primary qHTS for Inhibitors of ATXN expression; S2 cells (HEK-293 line with an ATXN2-luciferase reporter) viability, CellTiter-Fluor protease fluorescence, 24 h; Potency, µM (doses to about 56.7 µM), actives largely listed as cytotoxic; actives 0.49% (n = 400,000); AID 651635, 2014; further: potency means the concentration at half of the fitted maximal effect; nearly all actives have a fitted effect of over 40% in size
Starred values were filed as active, the others as inactive; i = inactive; u = inconclusive; x = not tested or not shown; [ ] = dose if it differs, or a comment. Unless noted, the call rests on the fitted dose curve; in most records, active means well fitted curve in the direction sought with a large enough effect; inconclusive means small, poorly fitted or top-dose-only effect, or another doubt; inactive means no such curve, though single readings can be large; an effect the other way counts as inactive or inconclusive.

SMILES	USP2a block	ATXN2 expr inh	IL-1B inflam inh	USP1-UAF1 inh	S2 tox
CC(C)CN1CCC(C(=O)NC(c2ccc(F)cc2)c2ccc3ccccc3n2)CC1 (stereo not drawn)	x	7%	u	x	u
NC(=O)C[n+]1cccc2ccccc21	16%	-2%	5	u	i
OCC1(CCOc2ccccc2)CCN(Cc2ccccc2C(F)(F)F)CC1	0%	-30%	-55*	-3%	i
C=CCNC(=O)/C(C#N)=C/c1ccccc1Cl	0%	-19%	-58*	-9%	i
C[C@H](CO)N1C[C@H](C)[C@@H](CN(C)S(=O)(=O)c2cn(C)cn2)Oc2ccc(NC(=O)Cn3cnnn3)cc2C1=O	u	5%	56	-21%	i
COc1ccc(/C=C/C(=O)Nc2cccnc2Cl)cc1	-1%	7%	0	-19%	i
CCCN1C(=O)/C(=C/c2c(N3CCNC(=O)C3CC(=O)OC)nc3c(C)cccn3c2=O)SC1=S (stereo not drawn)	11%	x	x	x	x
COc1cccc(CN2CCN(C(=O)c3cccc4ccccc34)CC2)c1OC	-2%	-4%	-77*	-17%	i
O=c1oc2ccccc2c(O)c1/C=C1\C=Nc2ccccc21	0%	-10%	-108*	-6%	i
CCOc1ccc(CCN2C(=S)N([C@@H](Cc3ccc(O)cc3)CN3CCC[C@@H]3CN3C(=S)NC[C@@H]3CC(C)C)C[C@@H]2Cc2ccc(O)cc2)cc1	x	u	0	x	7.1µM*
COCCN(C(=O)COC(=O)/C=C/c1cccs1)c1c(N)n(Cc2ccccc2)c(=O)[nH]c1=O	1%	-5%	-14	-5%	i
Cc1ccccc1NC(=S)NC1CCN(Cc2ccccc2)CC1	4%	-10%	-1	-18%	u
COc1ccc(C(=O)NC(=S)Nc2ccc(CN3CCCCC3)cc2)cc1Cl	3%	-11%	-68*	-13%	u
CN1CCN(C(=O)C2=C[C@@H](c3ccc(C(F)(F)F)cc3)C[C@@H](OCc3ccc(CO)cc3)O2)CC1	0%	-5%	-29	-18%	i
CCc1ccc(-c2nc(CN3CCCC(C(=O)NCCc4ccc(OC)c(OC)c4)C3)c(C)o2)cc1 (stereo not drawn)	1%	-23%	-59*	-13%	u
C=C1C(O)[C@@H]2O[C@]3(CC[C@H](/C=C/C(C)[C@@H]4CC(C)=CC5(O[C@H](C[C@@](C)(O)CO)CCC5O)O4)O3)CC[C@H]2O[C@@H]1C(O)CC(C)[C@H]1OC2(CCCCO2)CCC1C (stereo partly drawn)	0%	-24%	-100*	-25%	u
Cc1nc(N)nc(N)c1CCCc1ccc(Cl)c(Cl)c1	x	u	-104*	-8%	u
COc1ccc(-c2cc(C(=O)OCC(=O)c3ccc(C)c([N+](=O)[O-])c3)c3ccccc3n2)cc1	6%	-1%	-55*	-1%	i
COc1ccc(OC)c(Nc2nc(NCc3ccco3)c3ccccc3n2)c1	2%	32µM*	-97*	-29%	x
O=C(NCCc1nc2ccccc2[nH]1)/C(=C/c1ccc2c(c1)OCO2)NC(=O)c1ccccc1Cl	1%	1%	-84*	-20%	i
CCC1CCc2sc(C(=O)NCC(c3ccc(OC)cc3)N3CCCC3)cc2C1 (stereo not drawn)	1%	-8%	u	-7%	i
COc1cc2c(cc1OC)C(=O)CC2	x	21%	x	x	i
C[C@]12C=CC(=O)C=C1CC[C@@H]1[C@@H]2[C@@H](O)C[C@@]2(C)[C@H]1CC[C@]2(O)C(=O)CO	1%	1%	-55*	-26%	i
CC(=O)Nc1ccc(Nc2ccc(S(=O)(=O)C(F)(F)F)cc2[N+](=O)[O-])cc1	3%	-16%	-60*	-22%	i
COc1cc(-c2coc3c(C(=O)NCc4ccc(OC)c(OC)c4)cccc23)ccc1O	x	u	-5	x	16µM*
SMILES	USP2a block	ATXN2 expr inh	IL-1B inflam inh	USP1-UAF1 inh	S2 tox
COc1ccc(/C=C2\SC(=O)N(CCNC(=O)C3CSC4(C)CCC(=O)N34)C2=O)cc1 (stereo not drawn)	-1%	15%	-6	-16%	u
COc1ccc([N+](=O)[O-])cc1NC(=O)COC(=O)c1ccccc1C(=O)c1ccccc1	3%	0%	-52*	-2%	i
O=C1NN(CCO)C(=S)Nc2ccccc21	x	x	-5	3%	i
COc1cccc(/C=N/Nc2nc3ccccc3n3cnnc23)c1O	2%	u	-112*	-19%	i
Fc1ccc2nc(Nc3nc4c(F)cccc4s3)sc2c1	3%	17%	0	-5%	i
O=C(Nc1cccc(Cl)c1)c1cccc(Oc2ccc([N+](=O)[O-])cc2Cl)c1	2%	x	-59*	-6%	u
C[C@@H](O[C@H]1OCCN(Cc2n[nH]c(=O)[nH]2)[C@@H]1c1ccc(F)cc1)c1cc(C(F)(F)F)cc(C(F)(F)F)c1	x	u	x	x	32µM*
COc1ccc(CN(C)C(=O)c2ccc(OCC(=O)Nc3cccc(C(F)(F)F)c3)c(OC)c2)c(OC)c1	-12%	-30%	-77*	-5%	i
CC(C)(C)c1ccc(-c2nnc(SCCC#N)n2C2CCCC2)cc1	1%	-29%	-51*	u	i
OCCOc1cccc(CN2CCC(CO)(CCOc3ccccc3)CC2)c1	-2%	x	-9	-10%	i
Cc1noc(-c2ccc(N(C)Cc3ccccc3)c([N+](=O)[O-])c2)n1	x	37%	x	-18%	i
O=C(/C=C/c1ccccc1F)c1cccc([N+](=O)[O-])c1	3%	x	-9	-28%	u
O=C(Nc1ccc(-n2cnnn2)cc1)c1cn2ccccc2n1	1%	4%	-6	-3%	i
CCC(=O)Nc1nc(C)c(-c2csc(Nc3cccc(C(=O)O)c3)n2)s1	1%	-7%	-1	-26%	i
CCC(C)N=C1Sc2nc3ccc(C)cc3cc2CN1CCOC (stereo not drawn)	-1%	9%	-83*	-13%	i
CCOC(=O)[C@]12CCC=C1N(CCC1=CCCCC1)C(=O)[C@H](CC(=O)N1CCCC1)C2	x	-12%	26	x	i
COc1ccc(N=N/C(=C\O)C(=O)c2cccs2)cc1	0%	u	-81*	-29%	u
O=C(Nc1ncc([N+](=O)[O-])s1)c1ccc2c(c1)OCO2	-1%	2.2µM*	-12	-7%	u
COc1cc(NC(=O)CCCOc2cc(=O)n(C)c3ccccc23)cc(OC)c1OC	x	15%	x	-20%	i
CC(C)(C)C(=O)NC(=S)NNC(=O)c1sc2ccccc2c1Cl	-3%	18µM*	38	-18%	x
CC(C)N1C(=O)S/C(=C/c2ccc(Sc3nc4ccccc4[nH]3)o2)C1=O	1%	u	-79*	-18%	i
CCCS(=O)(=O)NCc1c(C)ncc2c1CCN(C(=O)c1ccc(Cl)cc1)C2	x	x	x	x	i
